Compound activity: PubChem, The Scripps Research Institute Molecular Screening Center
CHRM1 PAM = human M1 muscarinic receptor positive allosteric modulators, primary screen, CHO-K1 cells, Fluo-8 calcium fluorescence, 1536-well; CHO-K1 hM1, ACh EC20; 0% = ACh EC20, 100% = maximal ACh; activation, % at 3 µM; AID 588819, 2011; hit rate 0.088% among 360,000; Muscarinic acetylcholine receptor M1 (Homo sapiens), P11229; in the data active = activation above about 19%, passing the limit was not always enough
Target sequence (P11229 whole entry, looked up): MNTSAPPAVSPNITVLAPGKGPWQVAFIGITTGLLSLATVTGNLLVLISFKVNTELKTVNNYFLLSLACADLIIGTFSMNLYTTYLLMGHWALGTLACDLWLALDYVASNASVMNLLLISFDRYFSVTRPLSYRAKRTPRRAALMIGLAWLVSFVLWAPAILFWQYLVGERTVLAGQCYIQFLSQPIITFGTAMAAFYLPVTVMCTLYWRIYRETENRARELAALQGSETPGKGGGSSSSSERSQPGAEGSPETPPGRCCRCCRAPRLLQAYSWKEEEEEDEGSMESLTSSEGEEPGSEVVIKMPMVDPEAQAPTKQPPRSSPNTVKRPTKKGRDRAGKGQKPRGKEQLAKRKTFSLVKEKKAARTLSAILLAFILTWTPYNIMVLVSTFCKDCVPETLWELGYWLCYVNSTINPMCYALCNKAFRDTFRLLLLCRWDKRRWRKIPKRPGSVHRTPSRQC
M1 ag parental = counter-screen for M1 agonists: effect in parental CHO-K1 cells | Fluo-8 calcium fluorescence; scaled to maximal ATP response, vehicle zero | activation, % at 3 µM | hit rate 0.48% among 360,000 | AID 602248, 2012; in the data active = activation above about 15%;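 also: untransfected CHO-K1 host cells lacking M1 receptor as counterscreen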
CHO-K1 Ca PAM = nonselective calcium activators in parental CHO-K1 cells, primary screen, counter-screen for M1 PAM project, cell-based, Fluo-8 calcium fluorescence, full deck, 1536-well. ATP EC20; 0% at ATP EC20, 100% at ATP max. activation, % at 3 µM. hit rate 0.02% among 360,000. AID 602247, 2012;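 active = activation above the run cutoff, the mean activation of all test compounds plus 3 SD, cut at about 40% in these data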;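 also: peak over basal fluorescence ratio in a 140 s read after ATP addition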
CHO-K1 Ca antag = counter-screen for M1 antagonists: effect in parental CHO-K1 cells. ATP-induced calcium, Fluo-8 fluorescence. inhibition, % at 3 µM. hit rate 0.6% among 360,000;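 active = inhibition above a per-plate cutoff, the plate's mean sample inhibition plus 3 SD, cut at about 24% in these data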;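 also: 0% = DMSO plus EC80 ATP and 100% = DMSO alone without ATP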
M1 antag = human M1 muscarinic receptor antagonists, primary screen, CHO-K1 cells, Fluo-8 calcium fluorescence, 1536-well; Muscarinic acetylcholine receptor M1 (Homo sapiens), P11229; CHO-K1 hM1, ACh EC80 antagonist; inhibition, % at 3 µM; hit rate 1.3% among 360,000;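 active = percent inhibition above its own plate's cutoff, namely the mean of that plate's compound wells plus 3 SD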;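 also: peak over basal fluorescence ratio during 140 s after agonist addition; 0% = ACh EC80 plus DMSO and 100% = DMSO alone without agonist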
CHRM1 agonist = human M1 muscarinic receptor agonists, primary screen, Fluo-8 calcium fluorescence, CHO-K1 cells, HTS | hit rate 0.33% among 360,000 | CHO-K1 hM1, agonist mode; 0% DMSO, 100% acetylcholine EC100 | AID 588814, 2011 | activation, % at 3 µM | Muscarinic acetylcholine receptor M1 (Homo sapiens), P11229;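 active = activation above the run's mean compound activation plus 3 SD, cut at about 16% in these data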;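 also: peak over basal fluorescence ratio within a 140 s kinetic read after compound addition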
The depositor's hits bear a star; . = no result shown; ! = not active in a repeat. A selection: hits, their analogues and other compounds. The true share with any hit is near 2.3%.

SMILES | CHRM1 PAM | M1 ag parental | CHO-K1 Ca PAM | CHO-K1 Ca antag | M1 antag | CHRM1 agonist
COc1cc(CC(=O)N(c2ccccc2)c2nc(C)cs2)cc(OC)c1OC | 5 | 0 | -3 | -3 | -6 | -5
CCN(CC)c1ccc(-c2nc3cnccc3n2C)cc1 | -20 | 0 | 5 | -2 | 39* | -6
CCOC(=O)c1sc(NC(=O)CSc2ncn[nH]2)c(C#N)c1C | 4 | 18* | 22 | 3 | 7 | 0
COc1cc2[nH]c3c(N4CCN(c5ccc(Cl)cc5)CC4)ncnc3c2cc1OC | 3 | 1 | 3 | 2 | -6 | -3
CCN(CC)CCCn1c2c(c(SCC(=O)Nc3cc(OC)cc(OC)c3)nc1=O)CCC2 | -16 | 3 | -20 | -1 | 29* | -8
COC(=O)C1CCN(C(=O)C(C)Oc2ccc(Cl)cc2Cl)CC1 (stereo unspecified) | 7 | 1 | 6 | -3 | -6 | -1
CN(C(=O)COC(=O)c1ccc(CN2CCCC2=O)cc1)c1ccccc1 | -29 | 1 | 0 | -15 | 68* | -8
Cc1cnn(-c2cc(Oc3ccccc3)ncn2)c1 | -2 | 0 | -8 | 25* | 9 | -1
O=C(COc1ccccc1[N+](=O)[O-])N1CCN(c2ccccn2)CC1 | 1 | 1 | 6 | -8 | -1 | -7
Cc1ccc(N2CCN(C(=O)c3cc(-c4ccc(F)cc4)[nH]c3C)CC2C)cc1 (stereo unspecified) | 2 | 1 | 5 | -18 | -1 | -6
Cc1ccc2ccccc2c1C(O)c1ncc(-c2ccc(F)cc2)[nH]1 (stereo unspecified) | 2 | 4 | 2 | 2 | 2 | 2
CC(C)(C)OC(=O)CNC(=O)c1[nH]cnc1C(=O)NCCCCCNC(=O)OC(C)(C)C | -21 | 17* | -2 | -5 | 30 | -1
CCCN1CCN(C(=O)C2CCN(S(=O)(=O)c3c(C)noc3/C=C/c3ccc(C)cc3)CC2)CC1 | -22 | 2 | 11 | -9 | 34* | -5
N=c1ccn(Cc2c(Cl)cccc2Cl)cc1 | 3 | 4 | 16 | -5 | -6 | -8
CCOc1ccc(/C=N/NC(=O)c2ccccc2O)cc1CN1CC2CC(C1)c1cccc(=O)n1C2 (stereo unspecified) | -10 | 4 | -8 | -5 | 1 | -4
COC(=O)c1sc(NC(=O)c2cc(-c3ccccc3)nc3ccccc23)c(C#N)c1C | -8 | 10 | 13 | -5 | 9 | 5
OCCN1CCN(CC/C=C2/c3ccccc3Sc3ccc(Cl)cc32)CC1 | -19 | 2 | 11 | 0 | 10 | -6
OCC1(Cc2ccc(F)cc2F)CCCN(CCCc2ccccc2)C1 (stereo unspecified) | -16 | 0 | 6 | 9 | 15 | -10
CCOC(=O)C1CCCN(C2=C(NS(=O)(=O)c3ccc(Br)cc3)C(=O)c3ccccc3C2=O)C1 (stereo unspecified) | -20 | 4 | -9 | 5 | 30 | 41*
C=CCN1C(=O)c2ccccc2Sc2ccc(C(=O)NCC(OC)OC)cc21 | 6 | 1 | 17 | -17 | -8 | -6
CCOC(=O)c1c(NC(=O)CN(CC)CC)sc2c1CCN(C(=O)OCC)C2 | 0 | 0 | 6 | -19 | -16 | -2
O=C(CN1CCCCC1)N1N=C(c2cccs2)CC1c1cccs1 (stereo unspecified) | -26 | 0 | 17 | -2 | 97* | -9
O=C(NP(=O)(N1CCCC1)N1CCCC1)C1=C(N2CCOCC2)/C(=C/c2cccc([N+](=O)[O-])c2)CC1 | 3 | 17* | 8 | 7 | -4 | -6
COc1ccc([N+](=O)[O-])cc1NC(=O)c1ccccc1N(C)S(C)(=O)=O | 12 | 0 | 21 | -14 | -8 | -7
COc1ccc(C(CNC(=O)CCNS(=O)(=O)c2ccccc2)N2CCOCC2)cc1 (stereo unspecified) | -13 | 0 | -14 | 9 | 30* | -4
SMILES | CHRM1 PAM | M1 ag parental | CHO-K1 Ca PAM | CHO-K1 Ca antag | M1 antag | CHRM1 agonist
Cc1cc(C)cc(NC(=S)NCC2CCCO2)c1 (stereo unspecified) | -11 | 0 | -3 | 6 | 12* | -3
Cc1ccc(/C=C(\NC(=O)c2ccccc2)C(=O)NCCN2CCOCC2)o1 | 2 | -1 | -13 | 24* | -12 | -3
OC1C(O)C(O)C(O)C(O)C1O (stereo unspecified) | -1 | 0 | 8 | -2 | 100*! | -1
S=C(Nc1ccc2nccnc2c1)N1CCOCC1 | 6 | 0 | -1 | 13 | -6 | -7
CCCOc1cccc(C(=O)N/N=C/c2coc3ccccc3c2=O)c1 | 1 | 0 | -23 | 20 | 30* | 0
Cc1cccc(N2CCN(C(=O)c3ccc(NS(=O)(=O)c4c(C)noc4C)cc3)CC2)c1C | 1 | 0 | 7 | 2 | -2 | -3
CN(C)C(CNC(=O)CCC(=O)c1ccc(Br)cc1)c1ccccc1 (stereo unspecified) | -28 | 2 | -3 | -14 | 35* | -8
CCOC(=O)c1sc(NC(=O)Nc2ccc(Cl)cc2)nc1C | -7 | 6 | 11 | 19 | 22 | 3
COc1cccc(C(=O)N2CCC[C@@H]2C(=O)N2CCC[C@H]2C(=O)NCc2ccncc2)c1 | . | 0 | -9 | -10 | . | .
Cc1ccc(S(=O)(=O)N2CCc3ccccc3CC2)cc1 | -14 | 1 | -21 | -1 | 23 | -2
Cn1c2ccccc2c2cc(/C=N/NC(=O)c3cc(O)ccc3O)ccc21 | -12 | 0 | -23 | 24* | 30* | 0
CCN(CC)CCNC(=O)c1ccc2c(=O)n(C3CCCC3)c(=S)[nH]c2c1 | -24 | 3 | 23 | -5 | 57* | -7
O=C(CN1C(=O)CCC1=O)Nc1nc2c(F)cc(F)cc2s1 | -9 | 5 | 3 | 4 | 4 | 0
CN(Cc1cccnc1)C(=O)c1cc(COc2ccc3c(c2)CCCC3)on1 | -21 | 13 | -2 | 12 | 64* | 0
CCN1CCN(c2ccc(S(=O)(=O)N3CCOCC3)cc2NC(=O)c2cc(F)c(F)c(F)c2F)CC1 | 0 | 0 | 11 | -7 | -7 | -8
CN(C)CC/C=C1\c2ccccc2Sc2cc(F)c(Cl)cc21 | -24 | 2 | 25 | -5 | 100* | -3
O=C(Nc1ccc(OCC(F)(F)C(F)F)c(C(F)(F)F)c1)c1ccccc1O | -16 | 10 | 10 | 24* | 20* | 5
CCCC1NC(C(=O)O)Cc2c1[nH]c1ccccc21 (stereo unspecified) | 3 | 1 | 9 | 0 | -5 | -7
O=C(NN1C(=O)C2C(c3ccccc3)C=CC(c3ccccc3)C2C1=O)c1cccc(Br)c1 (stereo unspecified) | -25 | 8 | 18 | 1 | 81* | -11
O=c1oc(-c2ccccc2NS(=O)(=O)c2ccc(F)cc2)nc2ccccc12 | 2 | 0 | -6 | -12 | -1 | -2
OCC1(Cc2ccccc2Cl)CCN(C/C=C/c2ccccc2)CC1 | -26 | 3 | 4 | 3 | 62* | -5
